# PvdQ inh = P. aeruginosa PvdQ acylase inhibition | AID 488965 | inhibition, % at 10 µM | 340,000 tested, 0.063% active | purified PvdQ acylase, fluorescence plate reader; in the data active = inhibition above about 30%, passing the limit was not always enough; inconclusive = no clear call, values can overlap the other calls;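 also: 0% = vehicle neutral wells and 100% = reference inhibitor wells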
# ERAP1 HTS inh = blocks human ERAP1 aminopeptidase activity; recombinant ERAP1, Leu-AMC fluorescence, 60 min; inhibition, % at 10.7 µM; 340,000 tested, 0.15% active; AID 652197;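 active = mean replicate inhibition of at least 30%, or all replicates individually reaching that 30% level; inactive = mean below 30% and not every replicate reaching it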;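 also: 0% = neutral control wells and 100% = L-leucinethiol positive control wells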
# Target sequence (Q9NZ08 whole entry, looked up): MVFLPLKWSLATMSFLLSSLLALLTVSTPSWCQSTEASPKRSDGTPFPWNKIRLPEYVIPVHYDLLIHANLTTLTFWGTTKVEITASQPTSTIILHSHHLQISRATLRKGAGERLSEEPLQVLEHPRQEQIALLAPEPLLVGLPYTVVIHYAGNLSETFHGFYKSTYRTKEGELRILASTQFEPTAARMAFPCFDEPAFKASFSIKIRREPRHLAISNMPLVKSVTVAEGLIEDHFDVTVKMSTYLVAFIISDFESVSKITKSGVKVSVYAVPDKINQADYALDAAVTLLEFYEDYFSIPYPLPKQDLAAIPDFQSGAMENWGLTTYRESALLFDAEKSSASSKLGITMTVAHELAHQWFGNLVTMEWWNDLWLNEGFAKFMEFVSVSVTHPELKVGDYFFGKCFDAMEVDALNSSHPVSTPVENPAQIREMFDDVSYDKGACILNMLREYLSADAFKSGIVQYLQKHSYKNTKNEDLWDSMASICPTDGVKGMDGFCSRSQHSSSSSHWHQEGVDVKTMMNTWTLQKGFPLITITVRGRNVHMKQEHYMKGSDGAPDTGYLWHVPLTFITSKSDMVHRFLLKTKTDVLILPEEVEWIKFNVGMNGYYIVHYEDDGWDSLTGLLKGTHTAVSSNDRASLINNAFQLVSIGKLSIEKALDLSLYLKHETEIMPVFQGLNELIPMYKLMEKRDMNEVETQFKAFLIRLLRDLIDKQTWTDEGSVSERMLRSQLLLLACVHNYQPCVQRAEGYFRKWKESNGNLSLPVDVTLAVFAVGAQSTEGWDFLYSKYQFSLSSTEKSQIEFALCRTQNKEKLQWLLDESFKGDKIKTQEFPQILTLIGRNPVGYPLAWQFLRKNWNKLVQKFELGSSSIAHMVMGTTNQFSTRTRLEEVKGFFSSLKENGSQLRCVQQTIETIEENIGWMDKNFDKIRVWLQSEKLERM
# ARNT TACC3 PPI = disrupts binding between human ARNT and TACC3 | Q9Y6A5 | AlphaScreen His-ARNT PAS-B/GST-TACC3 binding, luminescence; TACC3 fragment carries E629A point mutation | inhibition, % at 9.99 µM | 390,000 tested, 0.66% active | AID 623870;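 active = mean inhibition of replicates at least 50% and at least half of replicates each reaching 50%; inconclusive = half or more replicates reach 50% but mean below 50%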;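 also: 0% = complete ARNT plus TACC3 wells and 100% = ARNT alone without TACC3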
# F508del corr = correctors of CFTR F508del function in bronchial epithelial cells. CFBE cells, YFP halide quenching; stimulated with forskolin plus potentiator P3; % fluorescence drop versus neutral controls. activity (quench increase), % at 7.58 µM. 350,000 tested, 0.36% active;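 active = mean added fluorescence quench of at least 8% versus neutral control, with both replicates also reaching 8%; inconclusive = only one of the mean or replicate conditions met; inactive = mean below 8% and not both replicates reaching 8%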;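 also: cells transiently co-express mutant CFTR-F508del with the halide-sensitive YFP; corrector assay measuring rescue of mutant channel to the surface after 24 h compound exposure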
# Ecoli rRNA inh = selective bacterial rRNA inhibition in E. coli; 350,000 tested, 1.6% active; GFP signal change (wild-type ribosome), % (concentration not given with the values); E. coli WT GFP vs humanized-ribosome RFP mutants, fluorescence, 24 h; stronger effect = lower value; DMSO median 0, no signal -100;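 active = significant combined selectivity score with lowered wild-type GFP, culture density cut under 30%, mutant RFP and density less affected; inactive = any of these conditions unmet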
# AID977621 = wild-type E. coli growth inhibition versus H69 humanized strain – H69 mutant RFP, wild-type GFP, cherry-pick, dose response; shares compounds with Ecoli rRNA inh; fluorescence, 24 h; activity change, negative = inhibition at 50 µM; 1,900 tested, under 10 active; AID 977621;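 active = Wild-type ribosome reporter drop at least double the humanized mutant ribosome reporter drop, growth loss under a set limit; inconclusive = no clear call, values can overlap the other calls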;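 also: wild-type GFP and H69 mutant RFP strains grown together 50/50 in each well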
# AID977628 = growth of wild-type and h24-humanized E. coli strains – h24 mutant RFP vs wild-type GFP, cherry-pick, dose response. 1,900 tested, under 10 active. activity change, negative = inhibition at 50 µM. AID 977628. shares compounds with Ecoli rRNA inh. E. coli WT GFP strain growth, fluorescence, 24 h;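 active = compound lowering the normal-ribosome reporter at least twice as much as the humanized-ribosome reporter, growth loss under a set limit; inconclusive = no clear call, values can overlap the other calls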;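 also: wild-type GFP and h24 humanized RFP strains co-cultured 1 to 1 per well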
# Numbers without * were called inactive; ? = inconclusive; · = no result shown. Only some compounds are listed: those with a hit (about 2.1% of all), similar ones and a draw of the others.
SMILES,PvdQ inh,ERAP1 HTS inh,ARNT TACC3 PPI,F508del corr,Ecoli rRNA inh,AID977621,AID977628
O=C(Cc1cccc(NC(=O)C2CCN(C(=O)CCc3ccccc3)CC2)c1)Nc1cccc(C(=O)N2CCCC2)c1,-13,-2,-6,-3,-19*,-23,·
Cc1cc(C)nc(OC(C(=O)O)C(OCCC(C)C)(c2ccccc2)c2ccccc2)n1 (stereo not given),-4,3,0,0,20,·,·
CCC(=O)N1C[C@H]2[C@@H](c3ccccc31)[C@@H](CO)N2Cc1ccccc1F,·,-2,2,2,-2,·,·
CCC(=O)Nc1ccc(NC(=S)NC(=O)/C=C/c2ccco2)cc1,-4,3,-7,-1,-2,·,·
Cc1ccccc1NS(=O)(=O)c1cc(C(=O)NCCC2=CCCCC2)ccc1C,-6,1,0,-1,-17*,-1.9,?
COc1ccc(Nc2nc(N)nc(COc3ccc(OC)cc3)n2)cc1,-3,·,-4,·,·,·,·
O=C(N[C@@H]1CC[C@@H](CCn2cc(-c3ccccc3)nn2)O[C@H]1CO)c1ccccc1F,·,3,0,0,0,·,·
O=c1[nH]c(C2CCCN(S(=O)(=O)c3ccccc3Cl)C2)nc2c1nnn2Cc1ccc2c(c1)OCCO2 (stereo not given),-25,-1,-24,1,-18*,-8.8,·
CN(C)CC(=O)N[C@H]1C=C[C@@H](CC(=O)NCc2ccc(Cl)cc2)O[C@@H]1CO,·,4,-2,0,0,·,·
Cn1ccc2cc(-c3ccc4ncnc(NCc5cccs5)c4c3)ccc21,-10,-2,-10,0,-24*,?,-11
O=C(CN(C1CCCCC1)S(=O)(=O)c1ccccc1)NCc1ccco1,-1,·,4,·,·,·,·
COc1ccc(S(=O)(=O)Nc2ccc3c(c2)C(=O)N([C@H](C)CO)C[C@H](C)[C@H](CN(C)Cc2ccncc2)O3)cc1,·,-7,-4,1,1,·,·
Cc1cc(OCC(=O)N(Cc2ccco2)C2CCS(=O)(=O)C2)ccc1Cl (stereo not given),·,-3,·,3,-19*,?,·
Cc1ccc(C(=O)NCCCn2ccnc2)cc1C,·,·,·,-1,2,·,·
CSc1nc2ccc(NS(=O)(=O)c3ccc([N+](=O)[O-])cc3)cc2s1,2,-3,0,-35,-22*,-14,-7.9
O=C(NN=C1CCCC1)c1cc(-c2ccc(F)cc2)nc2ccccc12,12,-3,-4,-1,20,·,·
CC(=O)c1ccc(Sc2ccccc2N)c([N+](=O)[O-])c1,14,·,3,-2,-16*,·,-13
CCCCc1n(CC(=O)c2ccc(Cl)cc2)c2ccccc2[n+]1C,-28,1,·,-1,-19*,·,-1.4
CSc1cccc(NC(=O)CCc2ccccc2)c1,-11,-3,5,-2,-29*,0.12,-5.2
CNC(=O)C[C@H]1CC[C@@H]2[C@@H](COc3ccc(NC(=O)Nc4ccc(F)c(F)c4)cc3C(=O)N2C)O1,·,0,-7,-3,-20*,·,?
Cc1ccc(NC(=O)c2ccccc2F)c(NC(=O)c2ccccc2F)c1,-6,-3,-1,0,-20*,-16,-17
COc1ccc([N+](=O)[O-])cc1/C=N/NC(=O)CNC(=O)C(c1ccccc1)c1ccccc1,-19,·,-10,·,·,·,·
CCN(C[C@@H]1N[C@@H](CO)[C@H]1c1ccc(-c2cccc(F)c2)cc1)C(=O)CN(C)C,·,1,9,-1,1,·,·
Cc1nonc1C1CCCN1C(=O)c1cc(COc2ccc(F)cc2F)on1 (stereo not given),-15,-1,-5,1,-27*,?,·
COc1cccc(-c2ccc(SCc3ccccn3)nn2)c1,-3,1,-5,0,-23*,·,?
SMILES,PvdQ inh,ERAP1 HTS inh,ARNT TACC3 PPI,F508del corr,Ecoli rRNA inh,AID977621,AID977628
C#CCN1CC(COc2ccccc2)Oc2cccc(Oc3ccc(SC)c(C)c3)c2S1(=O)=O (stereo not given),·,·,·,4,-5,·,·
Cn1c(SCc2cccc(Cl)c2)nc(C(F)(F)F)cc1=O,-13,3,3,3,-3,·,·
OC(c1ccccc1)C1CN(Cc2ccccc2)CCC1(O)c1ccccc1 (stereo not given),3,12,28,2,2,·,·
NC(=O)c1ccsc1NC(=O)COC(=O)Cc1ccc(F)cc1,·,1,·,3,-20*,?,-1.7
O=C(O)CC(CC(=O)Nc1ccc2ccccc2n1)c1ccccc1 (stereo not given),-8,-1,-6,1,-20*,-3.8,-1.7
O=C(Cc1ccccc1Cl)Nc1nc2ccccc2[nH]1,-11,·,-1,4,-20*,-8.9,?
CCCOC(=O)c1ccc(NC(=O)c2nc3nc(C)cc(C)n3n2)cc1,-20,5,-1,-2,-23*,1.3,-7.8
CCOc1ccccc1NC(=O)c1cc(SC)ccc1Cl,-7,-3,-9,2,-30*,-13,-7.5
COc1cc(OC)c2c(=O)c(OC)c(-c3ccc(OC)c(OC)c3)oc2c1,-11,·,·,·,·,·,·
O=C(CSc1ccccc1)Nc1cccc(NC(=O)c2ccco2)c1,-12,-4,-18,-1,-21*,?,·
Cc1ccc(C(=O)NCCC2=CCCCC2)cc1S(=O)(=O)N1CCCCC1,14,3,-1,-2,-17,·,·
O=C1c2ccccc2C(c2nnnn2C2CCCCC2)N1CCc1ccc(O)cc1 (stereo not given),·,·,·,-2,-18*,7.9,-5.5
CC1=NN(C(N)=S)C(=O)C1N=Nc1ccccc1C (stereo not given),-8,·,-2,·,·,·,·
Nc1ccccc1C#CC(=O)c1ccccc1,-14,-5,-7,-5,-23*,·,?
CN(C)S(=O)(=O)c1ccc(Cl)c(C(=O)OCC(=O)NC(=O)c2cccn2C)c1,-20,5,-4,·,-21*,-11,-14
Cc1ccc(-c2cc(=O)c3cc(F)ccc3[nH]2)cc1,-7,2,-4,3,7,·,·
COc1cccc(CNC(=O)[C@H]2[C@H](CO)[C@H]3Cn4c(ccc(C5=CCCC5)c4=O)[C@@H]2N3)c1,·,·,·,·,2,·,·
FC(F)(F)c1ccc(Cl)c(-n2c(Cc3cccs3)n[nH]c2=S)c1,-7,5,10,-2,-33*,-18,·
COc1ccc(NC(=O)N(C)C[C@H]2Oc3ccc(NS(=O)(=O)c4ccc(OC)cc4)cc3C(=O)N([C@H](C)CO)C[C@H]2C)cc1,·,0,8,2,-1,·,·
